Bioassay records: PubChem, National Center for Advancing Translational Sciences (NCATS)
Shown is part of a subset that was picked to be rich in hits.
GALC G270D act = A Novel Cell-Based Assay to Identify Small Molecules for B -Galactocerebrosidase; P54803; 145M-Twi-hGALC-G270D cells (Twitcher mouse brain line with human GALC G270D), HMU-beta-Gal fluorescence, 48 h; Potency, µM (doses to about 57.5 µM), actives largely listed as activators; 45,000 compounds, 0.1% hits; AID 1159614, 2016; note: nearly all actives have a fitted effect of over 65% in size
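Fluorescence readout: HMU-β-gal cleavage by mutant GALC (0.1 mM final, citrate/phosphate pH 5.2 with 1 mg/mL taurocholate), stopped with carbonate/bicarbonate plus Triton X-100. Cells: murine Twitcher 145M-Twi expressing human G270D GALC; qHTS for activators.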
TSG101-PTAP inh = qHTS Validation Assay for Inhibitors of HIV-1 Budding by Blocking the Interaction of PTAP/TSG101: Sytravon Library Screen; 44,000 tested, under 10 active; Potency, µM (highest dose often 115 µM), most hits filed as inhibitors; Fluorescence polarization, FITC-PTAP peptide/Tsg101, 20 min; Tumor susceptibility gene 101 protein (Homo sapiens), Q99816
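Fluorescence polarization binding of Tsg101 binding domain (10 uM final) to FITC-labeled PTAP-motif peptide (50 nM final) in HEPES pH 7.5/NaCl/Tween 20/EDTA/TCEP buffer; 20 min at r.t. Actives by curve class, <25 µM, efficacy <60% inhibition.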
FH mod = Identification of activators of human fumarate hydratase by quantitative high-throughput screening; FH coupled MDH/diaphorase resazurin fluorescence, 15 min; Potency, µM (highest dose often 79.9 µM), usual class: inhibitors; 54,000 compounds, 0.22% hits; note: the screen sought activators but most active calls are inhibition curves; nearly all actives have a fitted effect of over 45% in size
GALK inhibitor = qHTS Assay for Inhibitors of Human Galactokinase (GALK): NCGC Sytravon Library Screen | P51570 | recombinant GALK, Kinase-Glo ATP luminescence, 1 h | Potency, µM (top dose mostly 57.5 µM), hits mostly inhibitors | 44,000 tested, under 10 active | AID 1347072, 2019
Target sequence (P51570 whole entry, looked up): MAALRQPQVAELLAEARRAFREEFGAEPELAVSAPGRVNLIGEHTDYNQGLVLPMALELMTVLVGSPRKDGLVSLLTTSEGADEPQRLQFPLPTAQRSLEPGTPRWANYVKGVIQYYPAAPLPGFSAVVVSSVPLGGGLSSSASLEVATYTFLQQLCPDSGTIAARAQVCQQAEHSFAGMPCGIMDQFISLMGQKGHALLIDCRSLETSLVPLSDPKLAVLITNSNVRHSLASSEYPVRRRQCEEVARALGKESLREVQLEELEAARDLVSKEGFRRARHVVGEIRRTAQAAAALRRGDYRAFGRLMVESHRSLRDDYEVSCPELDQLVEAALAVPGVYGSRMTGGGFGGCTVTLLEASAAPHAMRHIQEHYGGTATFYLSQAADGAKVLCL
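5 nM GALK; 35 uM ATP; 100 uM D-galactose; 20 mM HEPES pH 8.0, 5 mM MgCl2, 60 mM NaCl, 1 mM DTT, 0.01% BSA; 1 h RT; Kinase-Glo Plus luminescence.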
B2AR arrestin ag = qHTS assay of beta-arrestin-biased ligands of beta2-adrenergic receptor: NCGC Sytravon Library Screen; Beta-2 adrenergic receptor (Homo sapiens), P07550; HTLA Tango cells, beta-arrestin recruitment, luciferase luminescence, 18 h; Potency, µM (doses to about 46.1 µM), hits mostly activators; 44,000 tested, under 10 active; AID 1347077, 2019
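First, Tango cells carrying beta2-AR and beta-arrestin fusions received compound up to 46 microM. After 18 hr at 37 degrees C, luciferase substrate was added for 15 minutes, then luminescence gave %Activity for curve fitting.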
NTMT1 inhibitor = Primary qHTS for Inhibitors of N-terminal methyltransferase 1 (NTMT1): MTaseGlo Assay; 59,000 compounds, 2.5% hits; NTMT1 MTase-Glo SAH luminescence, purified enzyme; N-terminal Xaa-Pro-Lys N-methyltransferase 1 (Homo sapiens), Q9BV86; Potency, µM (highest dose often 114 µM), most hits filed as inhibitors; note: nearly all actives have a fitted effect of over 65% in size
NNMT inh = Counterscreen qHTS for Inhibitors of N-terminal methyltransferase 1 (NTMT1): NNMT MTaseGlo assay; shares compounds with NTMT1 inhibitor; NNMT MTase-Glo luminescence, SAH detection; Potency, µM (series often up to 57.1 µM), hits mostly inhibitors; 120 compounds, 10% hits
Target sequence (P40261 whole entry, looked up): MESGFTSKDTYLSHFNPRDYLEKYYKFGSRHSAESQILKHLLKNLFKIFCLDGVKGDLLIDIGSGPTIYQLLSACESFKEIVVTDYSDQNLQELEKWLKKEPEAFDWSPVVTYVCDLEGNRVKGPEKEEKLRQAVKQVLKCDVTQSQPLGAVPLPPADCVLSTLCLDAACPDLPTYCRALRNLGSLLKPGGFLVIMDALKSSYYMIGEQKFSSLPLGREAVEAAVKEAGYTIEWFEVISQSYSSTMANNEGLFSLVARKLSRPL
A number is an active result; i = inactive; ? = inconclusive; nt = no result shown; ! = a repeat was not active; [ ] = remark or other dose. Calls come from the whole dose curve; as a rule, active = well fitted curve in the direction sought with a large enough effect; inconclusive = small, poorly fitted or top-dose-only effect, or another doubt; inactive = no such curve, though single readings can be large; an effect the other way counts as inactive or inconclusive.

SMILES	GALC G270D act	TSG101-PTAP inh	FH mod	GALK inhibitor	B2AR arrestin ag	NTMT1 inhibitor	others
CCCNS(=O)(=O)Nc1ncnc(OCCOc2ncc(Br)cn2)c1-c1ccc(Br)cc1	nt	nt	i	nt	nt	8.6µM!
CC(=O)N[C@@H](CC(C)C)C(=O)N[C@@H](CCC(=O)O)C(=O)N[C@@H](CCC(=O)O)C(=O)N[C@@H](CC(=O)O)C(=O)Nc1ccc2c(C(F)(F)F)cc(=O)oc2c1	nt	nt	i	nt	nt	i	NNMT inh=i
CCCN(CCC)C(=O)Cn1c(=O)n(-c2ccc(CC)cc2)c(=O)c2c3c(sc21)CCC3	i	i	i	i	i	89µM
O=C(Nc1ccc(S(=O)(=O)C(F)(F)F)cc1)C1=CCN(c2ncccc2C(F)(F)F)CC1	nt	nt	i	nt	nt	i	NNMT inh=i
Cc1coc2c1CC1OC1(C)CCC1OC1(C)C2 (stereo unspecified)	nt	nt	i	nt	nt	i
Cc1cccc(Nc2nc(-c3ccncc3)cs2)c1	nt	nt	i	nt	nt	2.51µM	NNMT inh=8.91µM
COc1cc2c(Nc3cc(F)c(Cl)c(Cl)c3)ncnc2cc1OCC1CCCN(C)CCC1	nt	nt	i	nt	nt	35µM	NNMT inh=?
O=C(Nc1nc2nc(-c3ccccc3)cc(=O)n2[nH]1)c1ccc(Cl)cc1	i	i	i	i	i	50.1µM
CC(=O)c1cccc(NC(=O)c2nc3ccccc3n(C)c2=O)c1	i	i	i	i	i	25.1µM
CN(C)c1ccc(Nc2nc(N)n(C(=O)c3c(F)cccc3F)n2)cc1	nt	nt	i	nt	nt	?	NNMT inh=i
Fc1ccc(-n2ncc3c(NCCCN4CCOCC4)ncnc32)cc1	i	i	i	i	i	i
COc1cc(=C2C=c3ccccc3=N2)[nH]/c1=C/c1[nH]c(C)cc1C	nt	nt	nt	nt	nt	39.8µM
COc1ccccc1/C=C/c1nc(C#N)c(N2CCCCC2)o1	i	i	i	i	i	i
CCOc1cc(N2CCC(O)CC2)ccc1Nc1ncc2c(n1)N(C1CCCC1)CCC(=O)N2C	nt	nt	i	nt	nt	i
COc1cccc(CNC(=O)c2cccc(NC(=O)c3nsc4ccccc34)c2)c1	i	i	i	i	i	i
CC(C)Cn1cc(NC(=O)Nc2cccc(C(F)(F)F)c2)c2ccccc2c1=O	i	i	?	i	i	i
CN=c1nc(-c2ccccc2)n(-c2ccccc2)s1	nt	nt	?	nt	nt	nt	NNMT inh=22.4µM
Clc1ccccc1-c1ccc2ncnc(NCc3ccc4c(c3)OCO4)c2c1	nt	nt	nt	nt	nt	i
CCOC(=O)c1ccnc(CNCC(=O)N(CC)CCN(C)C)c1	nt	nt	i	nt	nt	i
COc1cc2c(cc1O)C1(Cc3ccc4c(c3C1O)OCO4)[N+](C)([O-])CC2 (stereo unspecified)	nt	nt	i	nt	nt	i
CC(C)N(CCC(=O)c1ccc2ccccc2c1)Cc1ccccc1	nt	nt	?	nt	nt	50µM
Cc1ccc(OCCSc2nc3ccccc3n2CC(=O)N2CCCCC2)cc1C	i	i	i	i	i	i
OCCN1CCN(CCCN2c3ccccc3Sc3ccc(C(F)(F)F)cc32)CC1	i	nt	i	nt	nt	32µM!
Cc1cc(N2CCOCC2)cc2[nH]c(-c3c(NC[C@@H](O)c4cccc(Cl)c4)cc[nH]c3=O)nc12	nt	nt	?	nt	nt	?	NNMT inh=?
CCN(CCCNC(=O)c1cc2c(=O)[nH]c3ccc(C)cc3c2s1)Cc1ccccc1	i	i	?	i	i	50µM
SMILES	GALC G270D act	TSG101-PTAP inh	FH mod	GALK inhibitor	B2AR arrestin ag	NTMT1 inhibitor	others
O=C1CCCC2=C1C(c1[nH]ncc1Cl)N=C(Nc1nc3cc(Br)ccc3o1)N2 (stereo unspecified)	nt	nt	nt	nt	nt	i
O=C1CCCC2=C1C(c1ccncc1Br)N=C(Nc1nc3ccccc3o1)N2 (stereo unspecified)	nt	nt	i	nt	nt	i
CN(C)CC=CC(=O)Nc1cc2c(Nc3ccc(F)c(Cl)c3)ncnc2cc1O[C@H]1CCOC1	nt	nt	i	nt	nt	22µM
CCc1ccc(NC(=O)Nc2cn(C)c(=O)c3ccccc23)cc1	i	i	31.6µM[activator]	i	i	?
O=C(O)c1ccc2cc(-c3ccc(O)c(C45CC6CC(CC(C6)C4)C5)c3)ccc2c1	nt	nt	i	nt	nt	50µM!
COc1cc(/C=C/c2nc(C#N)c(N3CCCCCC3)o2)cc(OC)c1OC	i	i	28.2µM	i	i	?
CC(=O)N[C@H]1CSSC[C@@H](C(N)=O)NC(=O)[C@H](C(C)C)NC(=O)[C@H](C)NC(=O)[C@H](Cc2cnc[nH]2)NC1=O	nt	nt	nt	nt	nt	i
O=C(Nc1ccccc1C(F)(F)F)N1Cc2ccccc2Oc2ncccc21	i	i	i	i	i	i
COc1cc(NC(=O)c2nc3ccccc3n(C)c2=O)cc(OC)c1OC	i	i	i	i	i	i
CC(C)C1CCC(C(=O)Nc2ccc(S(=O)(=O)Nc3nccs3)cc2)CC1 (stereo unspecified)	nt	nt	nt	nt	nt	i
COc1ccccc1NC(=O)c1cc2cc3ccc(OC)c(Cl)c3nc2s1	i	i	i	i	i	39.8µM
Cc1cc(O)cc(Oc2cc(C)c(C(=O)O)c(O)c2)c1	nt	nt	i	nt	nt	?
COc1ccc(/C=C2\COc3ccc(C)cc3C2=O)cc1O	nt	nt	i	nt	nt	nt
O=C(O)c1ccnc2cc(-c3nc4ccccc4n3CCN3CCCCC3)sc12	nt	nt	12.6µM	nt	nt	i	NNMT inh=i
CCOc1ccccc1N1CC(c2nc3ccccc3n2CCCCOc2cc(C)ccc2C)CC1=O (stereo unspecified)	i	i	i	i	i	89.1µM
CC(=O)c1ccccc1-c1ncc(C)c(NCc2ccc(-c3cccnc3)cc2)n1	nt	nt	nt	nt	nt	i
C[C@]12CC[C@@H]3c4ccc(O)cc4CC[C@H]3[C@@H]1C[C@@H](O)[C@@H]2O	i	nt	i	nt	nt	?
CC(C)c1ccccc1-c1ncc(F)c(NCC2CCN(c3cnccn3)C2)n1 (stereo unspecified)	nt	nt	nt	nt	nt	i
CCN(CC)CCNC(=O)c1cc2c(=O)[nH]c3ccc(C)cc3c2s1	i	i	i	i	i	?
Cc1cc(N[S+](=O)([O-])c2ccc(NC(=O)Cc3ccc(F)c(F)c3)cc2)no1	nt	nt	nt	nt	nt	i
COc1ccc(C2Nc3ccccc3C(=O)N2Cc2cccs2)cc1COc1c(C)cc(NC(C)=O)cc1C (stereo unspecified)	nt	nt	nt	nt	nt	i
